Assay results reported in the supplement of paper PMC13380429.

What follows are compounds tested on Vero E6 infected with SARS-CoV-2 (assay: morphology score (similarity to uninfected cells); higher = more like uninfected cells). Conditions: 24 h.

Row | Compound | morphology score
1 | C[C@@]1(O)[C@H](O)[C@@H](CO)O[C@H]1n1cnc2c(NC3CCCC3)nc(Cl)nc21 (10 µM) | 0.0826
2 | C[C@@H](CN1CC(=O)NC(=O)C1)N1CC(=O)NC(=O)C1 [dexrazoxane] (10 µM) | 0.0659
3 | Cn1c(N2CCCCS2(=O)=O)nc(C(=O)NCc2ccc(F)cc2)c(O)c1=O (10 µM) | 0.046
4 | O=C(CCCCC(=O)Nc1c(I)cc(I)c(C(=O)O)c1I)Nc1c(I)cc(I)c(C(=O)O)c1I [iodipamide] (10 µM) | 0.0415
5 | Oc1c(I)cc(Cl)c2cccnc12 [clioquinol] (10 µM) | 0.127
6 | Cc1ccc(C(=O)Nc2ccc(Oc3cc4cnn(C)c4cc3-c3cn[nH]c3)c(F)c2)c(=O)n1-c1ccc(F)cc1 (0.833333 µM) | 0.172
7 | CC(=O)[C@]1(O)Cc2c(O)c3c(c(O)c2[C@@H](O[C@H]2C[C@H](N)[C@H](O)[C@H](C)O2)C1)C(=O)c1ccccc1C3=O [idarubicin] (0.833333 µM) | -0.15
8 | CN1C(=O)CC(C)(c2ccccc2)C1=O (stereo not given) [methsuximide] (10 µM) | 0.0784
9 | Oc1ccc(C2CNCCc3c2cc(O)c(O)c3Cl)cc1 (stereo not given) [fenoldopam] (10 µM) | 0.226
10 | NC[C@H]1O[C@H](O[C@H]2[C@H](O)[C@@H](O[C@H]3O[C@H](CO)[C@@H](O)[C@H](N)[C@H]3O)[C@H](N)C[C@@H]2N)[C@H](N)[C@@H](O)[C@@H]1O [bekanamycin] (10 µM) | 0.0989
11 | Nc1ccc(C(=O)Oc2ccccc2)c(O)c1 [phenyl-aminosalicylate] (10 µM) | 0.0987
12 | c1ccc(C(NCc2cccnc2)(c2ccccc2)c2ccccc2)cc1 (10 µM) | -0.069
13 | Nc1cc2c3ccccc3ccc2c2ccccc12 [6-aminochrysene] (10 µM) | 0.144
14 | C/C(=C\C(N)C(=O)O)CP(=O)(O)O (stereo not given) (10 µM) | 0.064
15 | O=C(O)[C@H](O)[C@@H](O)[C@H](O[C@@H]1O[C@H](CO)[C@H](O)[C@H](O)[C@H]1O)[C@H](O)CO [maltobionic-acid] (10 µM) | 0.138
16 | COc1ccc(OC)c(CN(C(C)=O)c2cc(F)ccc2Oc2ccccc2)c1 (10 µM) | 0.0987
17 | CCCc1c(OCC(O)COc2ccc3c(=O)cc(C(=O)O)oc3c2CCC)ccc(C(C)=O)c1O (stereo not given) (10 µM) | 0.197
18 | CC(=O)O[C@H]1C(=O)[C@@]2(C)[C@H]([C@H](OC(=O)c3ccccc3)[C@]3(O)C[C@H](OC(=O)[C@H](O)[C@@H](NC(=O)c4ccccc4)c4ccccc4)C(C)=C1C3(C)C)[C@]1(OC(C)=O)CO[C@@H]1C[C@@H]2O [paclitaxel] (10 µM) | 0.00639
19 | COc1cccc(OCCCN)c1-c1cc(Nc2cnc(C#N)cn2)n[nH]1 (10 µM) | -0.0952
20 | CN1CCOC(c2ccccc2)c2ccccc2C1 (stereo not given) [nefopam] (10 µM) | 0.0314

Row | Compound | morphology score
21 | COc1cc2cc(c1Cl)N(C)C(=O)C[C@H](OC(=O)C(C)C)[C@]1(C)O[C@@H]1[C@H](C)[C@@H]1C[C@@](O)(NC(=O)O1)[C@H](OC)/C=C/C=C(\C)C2 [ansamitocin-p-3] (0.833333 µM) | -0.108
22 | Cc1c(C)c2c(c(C)c1O)CCC(C)(C(=O)O)O2 (stereo not given) [trolox] (0.833333 µM) | 0.0965
23 | C#C[C@]1(OC(C)=O)CC[C@H]2[C@@H]3CCC4=CC(=O)CC[C@@H]4[C@H]3CC[C@@]21C [norethindrone-acetate] (10 µM) | -0.146
24 | CC[N+](CC)(CCNC(=O)C(=O)NCC[N+](CC)(CC)Cc1ccccc1Cl)Cc1ccccc1Cl [ambenonium] (10 µM) | 0.131
25 | O=C(Nc1ccc(S(=O)(=O)C(F)(F)F)cc1)C1=CCN(c2ncccc2C(F)(F)F)CC1 (10 µM) | 0.135
26 | CC1(N2CCC(n3c([C@@H]4CCCNC4)nc4ccccc43)CC2)CCCCCCC1 (10 µM) | 0.62
27 | O=C1Cc2c([nH]c3ccc(Br)cc23)-c2ccccc2N1 [kenpaullone] (10 µM) | 0.533
28 | O=C(CCCN1CC=C(n2c(=O)[nH]c3ccccc32)CC1)c1ccc(F)cc1 [droperidol] (10 µM) | 0.0599
29 | COC(=O)[C@H](CC(C)C)NC(=O)c1ccc(NC[C@@H](N)CS)cc1-c1cccc2ccccc12 (10 µM) | -0.445
30 | COc1cc(C)c(/C=C/C(C)=C/C=C/C(C)=C/C(=O)O)c(C)c1C [acitretin] (10 µM) | -0.0971
31 | N#Cc1ccc(-c2csc(NN=C3CCCC3)n2)cc1 [remodelin] (10 µM) | 0.0343
32 | O=C(CC(c1ccccc1)c1ccccc1)N1CCN(C(c2ccccc2)c2ccccc2)CC1 (10 µM) | 0.0825
33 | COc1cc(C[C@@H]2NCCc3cc(O)c(O)cc32)cc(OC)c1OC [trimethoquinol] (10 µM) | 0.0323
34 | CN(C)C(=O)C(=O)c1cn(C)c2cc(Cl)c(C(=O)N3CCC(Cc4ccc(F)cc4)CC3)cc12 (10 µM) | 0.323
35 | C[C@H]1O[C@@H](O[C@H]2CC[C@@]3(C)[C@H](CC[C@@H]4[C@@H]3C[C@@H](O)[C@]3(C)[C@@H](C5=CC(=O)OC5)CC[C@]43O)C2)C[C@H](O)[C@@H]1O[C@H]1C[C@H](O)[C@H](O[C@H]2C[C@H](O)[C@H](O[C@@H]3O[C@H](CO)[C@@H](O)[C@H](O)[C@H]3O)[C@@H](C)O2)[C@@H](C)O1 [deslanoside] (0.833333 µM) | -0.123
36 | CSc1ccccc1Nc1nc(N2CCNCC2)nc2c(NCC3CC3)ncnc12 (0.833333 µM) | 0.166
37 | COc1ccccc1N1CCN(CCCCNC(=O)c2ccc3ccccc3c2)CC1 (10 µM) | -0.00528
38 | c1ccc(C(O[C@@H]2CCCN(CCc3ccc4c(c3)OCO4)C2)c2ccccc2)cc1 [zamifenacin] (10 µM) | 0.152
39 | CCCS(=O)(=O)Nc1ccc(F)c(C(=O)c2c[nH]c3ncc(-c4ccc(Cl)cc4)cc23)c1F [vemurafenib] (10 µM) | 0.25
40 | NC(=O)OCC(O)COc1ccc(Cl)cc1 (stereo not given) [chlorphensin-carbamate] (10 µM) | -0.0129
